This note sets out measurements from the supplement of paper PMC13380429.

A number with no mark means an inactive call.

The test system of the assay is Vero E6 infected with SARS-CoV-2. Nature of the assay: inhibition of SARS-CoV-2 cytopathic effect; higher = more antiviral protection, active = above 15. The settings on record: 833.33 nM; 48 h.
With `CCN(C)C(=O)Oc1cccc([C@H](C)N(C)C)c1` [rivastigmine], the “inhibition of SARS-CoV-2 cytopathic effect” value (“inhibition” for short) was -1.22%. Turning to `CCO[C@@H](Cc1ccc(OCCc2ccc(OS(C)(=O)=O)cc2)cc1)C(=O)O` [tesaglitazar], the “inhibition” value is -2.48%.

Take `O=C1C[C@@H](c2ccc(O)cc2)Oc2cc(O)ccc21`: the “inhibition” value is 1.65%. As for `O=C1OCCN1/N=C/c1ccc([N+](=O)[O-])o1` [furazolidone], the “inhibition” value was 1.08%. `O=C1C=Cc2cc(Br)ccc2C1=O` [bonaphthone]: the “inhibition” value is -1.56%.

Consider `CC(C)NNC(=O)c1ccncc1` [iproniazid], for which the “inhibition” value was 0.46%. For `CC1(C)S[C@@H]2[C@H](N3C(=O)[C@@H](c4ccccc4)NC3(C)C)C(=O)N2[C@H]1C(=O)O` [hetacillin], the “inhibition” value is 2.11%. The result for `CC(C)(C#N)c1cc(Cn2cncn2)cc(C(C)(C)C#N)c1` [anastrozole] reads -1.74%; that for `CC[C@@H](CO)NC(=O)[C@@H]1C=C2c3cccc4c3c(cn4C)C[C@H]2N(C)C1` [methysergide], 1.51%; that for `Cc1ccc2c(c1CCC(=O)O)CC[C@@H](NS(=O)(=O)c1ccc(Cl)cc1)C2` [terutroban], -1.42%.

Take `OCC(CO)N[C@H]1C[C@](O)(CO)[C@@H](O)[C@H](O)[C@H]1O` [voglibose]: the “inhibition” value is 2.63%. To `CN(C)CCCN1c2ccccc2Sc2ccccc21` [promazine] belongs 0.57%; to `CCCCOC(=O)c1ccc(N)cc1` [butamben], 6.53%. Regarding `COc1ccc2cc([C@H](C)C(=O)O)ccc2c1` [naproxen], the “inhibition” value was -1.2%. Consider `C[C@@H](O)[C@H]1C(=O)N2C(C(=O)O)=C([C@H]3CCCO3)S[C@H]12` [faropenem], for which the “inhibition” value was 0.92%. To `Cn1cc(C2=C(c3cn(C4CCN(Cc5ccccn5)CC4)c4ccccc34)C(=O)NC2=O)c2ccccc21` [enzastaurin] belongs 1.31%. As for `Cc1c(S(=O)(=O)O)oc2c1C(=O)C(=O)c1c-2ccc2c1CCCC2(C)C` [sodium-tanshinone-II-A-sulfonate], the “inhibition” value is -7.14%. `CCOC(=O)CCNc1cc(N2CCc3ccccc3CC2)nc(-c2ccccn2)n1`: the “inhibition” value is 1.83%. As for `Cc1[nH]c2ccc(O)cc2c1CCN` [2-methyl-5-hydroxytryptamine], the “inhibition” value is -12.8%. To `Cn1cc(-c2ccc(F)c(C(F)(F)F)c2)nc1C1CCN(c2ncnc3[nH]ncc23)CC1` belongs -2.86%; to `CC(C)/N=c1\cc2n(-c3ccc(Cl)cc3)c3ccccc3nc-2cc1Nc1ccc(Cl)cc1` [clofazimine], 6.27%.

Turning to `CCCCNc1c(C(=O)OCC)c(C)nc2c1cnn2CC` [tracazolate], the “inhibition” value was -2.81%. To `CCOc1ccccc1OC(c1ccccc1)C1CNCCO1` (stereo not given) [reboxetine] belongs -0.58%. For the compound `O[C@@H]1CO[C@H]2[C@@H]1OC[C@@H]2O` [isosorbide], the “inhibition” value is 3.22%. Regarding `CC(=O)NC1CCSC1=O` (stereo not given) [citiolone], the “inhibition” value was -4.01%. Take `CS(=O)(=O)c1ccc(-c2cc(Br)sc2-c2ccc(F)cc2)cc1`: the “inhibition” value is -3.46%. The result for `CCCN1CCN(c2ccc(C(=O)NC3(C(=O)NCC#N)CCCCC3)cc2)CC1` [balicatib] reads 0.29%; that for `CC(C)(O)CS(=O)(=O)Nc1ccc2c(c1)CCN(C(=O)COc1cccnc1)C2` [Nampt-IN-1], -15.6%.

`COC(=O)N[C@H](C(=O)N1CCC[C@H]1c1ncc(-c2ccc(-c3ccc(-c4cnc([C@@H]5CCCN5C(=O)[C@@H](NC(=O)OC)C(C)C)[nH]4)cc3)cc2)[nH]1)C(C)C` [daclatasvir]: the “inhibition” value is -2.47%.

As to `CCCC(C)C1(CC)C(=O)NC(=S)NC1=O` (stereo not given) [thiopental], the “inhibition” value is 1.29%. For the compound `CC(C)n1cnc2c(C(=O)N[C@H]3CN4CCC3CC4)cc(Cl)cc21`, the “inhibition” value was 1.32%. Regarding `N#CC(c1ccnc(OCc2ccc(CN3CCOCC3)cc2)n1)c1nc2ccccc2s1` (stereo not given), the “inhibition” value is 2.82%.

Take `N=C(NCCC[C@H](N)C(=O)O)N[N+](=O)[O-]` [NG-nitro-arginine]: the “inhibition” value was 0.27%. Regarding `COc1ccc(CCO[C@@H]2CCCC[C@H]2N2CC[C@@H](O)C2)cc1OC` [vernakalant], the “inhibition” value is 1.67%. In the case of `CCN(CC)CCNC(=O)c1ccccc1I`, the “inhibition” value is -2.04%. Regarding `Cc1cnc(Nc2ccc(N3CCN(C)CC3)cc2)nc1Nc1cccc(S(=O)(=O)NC(C)(C)C)c1`, the “inhibition” value was -7.25%.

In the case of `c1ccc2c(-c3cnn4cc(-c5ccc(N6CCNCC6)cc5)cnc34)ccnc2c1`, the “inhibition” value is -6.31%. In the case of `C=C1CC[C@H](O)C/C1=C/C=C1\CCC[C@]2(C)[C@@H]([C@H](C)CCCC(C)C)CC[C@@H]12` [cholecalciferol], the “inhibition” value is -2.03%. The result for `Nc1nccc(Oc2ccc(NC(=O)c3c[nH]cc(-c4ccc(F)cc4)c3=O)cc2F)c1Cl` [metatinib] reads 4.29%; that for `O=C(NCC1CCCCN1)c1cc(OCC(F)(F)F)ccc1OCC(F)(F)F` (stereo not given) [flecainide], 3.98%.
